In experiment [1] the test system is Wnt5a (protein binding on small-molecule microarray). As to the kind of experiment: Wnt5a binders on small-molecule microarray, primary screen, biophysical, 635/667 nm fluorescence (AID 1142).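 Note: fluorescence read at 667 nm with signal to noise per printed feature.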 The note with it: 635 nm fluorescence, higher = more signal.
Experiment [2] is described as follows: cell viability in Huh7 cells, primary screen, cytotoxicity control for HCV replication inhibitor project, CellTiter-Glo luminescence, basal, 48 h (AID 1143).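 Note: Huh7 hepatoma cells carrying a hepatitis C replication reporter with no stimulus; test concentration not given here.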 Particulars: Huh7 HCV replicon, higher = more signal, called active from +8 up or from −8 down.
A short description of experiment [3]: P. aeruginosa biofilm formation inhibitors, primary screen, PAO1 strain, BacTiter-Glo luminescence, LB-PBS (AID 1144). The note with it: 12 h, higher = more signal.
Experiment [4] in a line: CREB reporter modulators without forskolin, primary screen, cell-based, PC12, CRE-LacZ reporter, unstimulated (AID 1145). The note with it: no forskolin, luminescence, 4.5 h, higher = more signal, called active from +8 up or from −8 down.
Experiment [5] in a line: CREB reporter modulators under forskolin, primary screen, cell-based, PC12, CRE-LacZ reporter, forskolin-stimulated (AID 1146).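 Note: PC12 cells with 6xCRE LacZ reporter stimulated by forskolin 10 µM; beta-galactosidase reporter signal reflecting CREB driven transcription.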 Particulars: luminescence, 4.5 h, higher = more signal, called active from +8 up or from −8 down.
The target in experiment [6] is Streptavidin (Streptomyces avidinii) (UniProt P22629). Kind of experiment: streptavidin binders on small-molecule microarray, primary screen, artefact control for SMM compound annotation, biophysical, 635/667 nm fluorescence (AID 1147).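 Note: signal reflects streptavidin binding to arrayed compounds as a control protein.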 Particulars: streptavidin binding, higher = more signal.
Experiment [7] is described as follows: small-molecule binders of probe aInhba, primary screen, biochemical, small-molecule microarray, 635/667 nm fluorescence (AID 1148).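 Note: score merges 667nm spot fluorescence with signal-to-noise for antibody binding to printed compounds.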 Particulars: higher = more signal.
Experiment [8] has as its target Torsin-1A (Homo sapiens) (UniProt O14656). Kind of experiment: torsin A binders from cell lysate, primary screen, small-molecule microarray, wild-type, 635/667 nm (AID 1149). The note with it: COS7 hTOR1A-WT lysate, 635 nm fluorescence, higher = more signal.
For experiment [9] the target is unchanged. Kind of experiment: small-molecule binders of mutant TOR1A in lysate, primary screen, cell lysate, small-molecule microarray, COS7 lysate, 635/667 nm fluorescence (AID 1150).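 Note: score pools 667 nm emission and signal to noise measuring lysate protein binding.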 Particulars: COS7 hTOR1A mutant lysate, 635 nm fluorescence, higher = more signal.
Experiment [10] has as its system Sonic hedgehog protein (Shh). Kind of experiment: small-molecule binders of Shh protein, primary screen, biochemical, small-molecule microarray, 635/667 nm fluorescence (AID 1151).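 Note: Shh protein binding to compounds spotted on small-molecule microarray slides; score combines spot fluorescence intensity with signal-to-noise across triplicate slides.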 Particulars: small-molecule microarray binding, 635 nm fluorescence; higher = more signal.
Experiment [11] in a line: E. coli DRC41 culture turbidity changes, primary screen, E. coli filamentation inducer project, strain DRC41, OD650, 48 h (AID 1152).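 Note: E. coli MC1000 strain DRC41 lacking acrAB efflux pump and sulA.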 Particulars: E. coli DRC41 (acrAB sulA), higher = more signal, called active from +8 up or from −8 down.
The nature of experiment [12]: small-molecule binders of probe aLefty1, primary screen, biochemical, small-molecule microarray, 635/667 nm fluorescence (AID 1153).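 Note: score merges spot fluorescence with signal-to-noise ratio from the scanned slide images.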 Particulars: higher = more signal.
A short description of experiment [13]: PSAC antagonists in infected red cells, primary screen, cell-based, P. falciparum Indochina, OD700, 1 h (AID 1154). The note with it: P. falciparum Indochina infected RBC osmotic lysis, higher = more signal, called active from +8 up or from −8 down.
The nature of experiment [14]: PSAC antagonists in infected red cells, primary screen, cell-based, P. falciparum Indochina, OD700, 2 h (AID 1155).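 Note: lysis reports solute entry through the parasite surface anion channel PSAC; channel blockers reduce lysis of infected cells.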 The note with it: P. falciparum Indochina infected erythrocytes, osmotic lysis OD700; higher = more signal, called active from +8 up or from −8 down.
Experiment [15] in a line: osmotic lysis modulators in infected erythrocytes, primary screen, PSAC antagonist project, cell-based, P. falciparum Indochina, OD700, 3 h (AID 1156). The note with it: higher = more signal, called active from +8 up or from −8 down.
Experiment [16] in a line: PSAC antagonists in infected red cells, primary screen, cell-based, P. falciparum Indochina, OD700, 18 h (AID 1157). Particulars: P. falciparum Indochina infected erythrocytes, osmotic lysis OD700, 18 h; higher = more signal, called active from +8 up or from −8 down.
Experiment [17] in a line: modulators of S6 phosphorylation in cells, primary screen, cell-based, A549, cytoblot, luminescence, serum-stimulated (AID 1158).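 Note: serum-stimulated A549 lung adenocarcinoma cells; signal is phosphorylated S6 detected by cytoblot immunostaining with HRP secondary.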 The note with it: A549 phospho-S6 cytoblot, 5 h, higher = more signal.
Experiment [18] deals with NADPH oxidase 2 (Homo sapiens) (UniProt P04839). Kind of experiment: NOX2-dependent H2O2 signal modulators, primary screen, NOX inhibitor project, cell-based, HEK293-NOX2, PMA-stimulated, Amplex Red fluorescence (AID 1159). Note: test concentration not given here. Particulars: 45 min, higher = more signal, called active from +8 up or from −8 down.
In experiment [19] the target is NADPH oxidase 4 (Homo sapiens) (UniProt Q9NPH5). As to the kind of experiment: NOX4-dependent H2O2 signal modulators, primary screen, NOX inhibitor project, cell-based, HEK293-NOX4, tetracycline-induced, Amplex Red fluorescence (AID 1160). The note with it: 45 min, higher = more signal, called active from +8 up or from −8 down.
Experiment [20] concerns the target NADPH oxidase 5 (Homo sapiens) (UniProt Q96PH1). As to the kind of experiment: NOX5-dependent H2O2 signal modulators, primary screen, NOX inhibitor project, cell-based, HEK293-NOX5, Amplex Red fluorescence (AID 1161). The note with it: HEK293-NOX5, ionomycin, 45 min, higher = more signal.

Each structure is given as a SMILES string. Calls of active or inactive are those of the source. Unless noted, the rule behind the calls is not given here.

Torsin-1A (Homo sapiens), sequence (O14656 whole entry, looked up): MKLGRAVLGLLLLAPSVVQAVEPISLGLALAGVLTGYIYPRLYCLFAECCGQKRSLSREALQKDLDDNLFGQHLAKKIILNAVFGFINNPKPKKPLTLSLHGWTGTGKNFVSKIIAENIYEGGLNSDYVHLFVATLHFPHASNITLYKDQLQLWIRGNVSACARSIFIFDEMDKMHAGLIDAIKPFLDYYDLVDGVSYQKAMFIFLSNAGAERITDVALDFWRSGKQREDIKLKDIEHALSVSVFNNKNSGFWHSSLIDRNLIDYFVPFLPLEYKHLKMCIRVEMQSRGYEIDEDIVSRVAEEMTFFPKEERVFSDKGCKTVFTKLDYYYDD
NADPH oxidase 2 (Homo sapiens), sequence (P04839 whole entry, looked up): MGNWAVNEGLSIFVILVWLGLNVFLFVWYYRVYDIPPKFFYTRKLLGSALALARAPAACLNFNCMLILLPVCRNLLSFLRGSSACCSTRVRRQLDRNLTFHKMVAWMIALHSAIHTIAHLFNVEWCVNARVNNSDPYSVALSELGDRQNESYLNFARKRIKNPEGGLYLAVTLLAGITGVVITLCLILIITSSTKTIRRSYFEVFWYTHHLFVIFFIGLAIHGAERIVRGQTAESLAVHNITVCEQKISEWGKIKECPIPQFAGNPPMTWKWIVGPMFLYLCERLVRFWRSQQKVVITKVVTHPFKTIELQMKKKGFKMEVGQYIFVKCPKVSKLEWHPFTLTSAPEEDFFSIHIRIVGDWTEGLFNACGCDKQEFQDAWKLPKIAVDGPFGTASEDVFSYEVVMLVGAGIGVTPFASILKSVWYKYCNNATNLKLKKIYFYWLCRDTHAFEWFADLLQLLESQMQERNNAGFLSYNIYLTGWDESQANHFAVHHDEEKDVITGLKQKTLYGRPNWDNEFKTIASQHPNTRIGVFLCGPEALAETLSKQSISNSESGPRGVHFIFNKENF
Streptavidin (Streptomyces avidinii), sequence (P22629 whole entry, looked up): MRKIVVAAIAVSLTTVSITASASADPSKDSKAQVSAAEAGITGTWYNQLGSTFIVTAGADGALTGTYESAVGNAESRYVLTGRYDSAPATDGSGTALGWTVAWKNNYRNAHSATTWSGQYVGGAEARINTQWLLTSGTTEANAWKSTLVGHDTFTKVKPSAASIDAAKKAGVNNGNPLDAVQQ
NADPH oxidase 5 (Homo sapiens), sequence (Q96PH1 whole entry, looked up): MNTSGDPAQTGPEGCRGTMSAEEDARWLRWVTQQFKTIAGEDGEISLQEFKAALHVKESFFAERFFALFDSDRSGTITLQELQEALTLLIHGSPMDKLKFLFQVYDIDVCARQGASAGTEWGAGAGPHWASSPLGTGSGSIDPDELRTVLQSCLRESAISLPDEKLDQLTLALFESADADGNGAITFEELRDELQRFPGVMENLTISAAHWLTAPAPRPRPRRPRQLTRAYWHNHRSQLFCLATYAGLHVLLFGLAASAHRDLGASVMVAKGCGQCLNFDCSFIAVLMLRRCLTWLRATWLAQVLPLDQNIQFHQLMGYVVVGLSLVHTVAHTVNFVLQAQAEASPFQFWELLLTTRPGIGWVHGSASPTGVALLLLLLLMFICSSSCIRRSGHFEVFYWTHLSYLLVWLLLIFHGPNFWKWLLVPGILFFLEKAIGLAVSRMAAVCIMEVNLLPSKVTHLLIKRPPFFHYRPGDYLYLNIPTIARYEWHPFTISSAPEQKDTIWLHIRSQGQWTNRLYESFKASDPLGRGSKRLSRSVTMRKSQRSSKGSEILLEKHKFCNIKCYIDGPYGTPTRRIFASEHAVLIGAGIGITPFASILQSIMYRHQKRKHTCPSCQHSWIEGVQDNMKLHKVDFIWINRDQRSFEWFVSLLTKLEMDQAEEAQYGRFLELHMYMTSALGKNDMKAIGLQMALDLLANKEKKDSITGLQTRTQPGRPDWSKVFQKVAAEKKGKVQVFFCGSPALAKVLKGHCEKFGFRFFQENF
NADPH oxidase 4 (Homo sapiens), sequence (Q9NPH5 whole entry, looked up): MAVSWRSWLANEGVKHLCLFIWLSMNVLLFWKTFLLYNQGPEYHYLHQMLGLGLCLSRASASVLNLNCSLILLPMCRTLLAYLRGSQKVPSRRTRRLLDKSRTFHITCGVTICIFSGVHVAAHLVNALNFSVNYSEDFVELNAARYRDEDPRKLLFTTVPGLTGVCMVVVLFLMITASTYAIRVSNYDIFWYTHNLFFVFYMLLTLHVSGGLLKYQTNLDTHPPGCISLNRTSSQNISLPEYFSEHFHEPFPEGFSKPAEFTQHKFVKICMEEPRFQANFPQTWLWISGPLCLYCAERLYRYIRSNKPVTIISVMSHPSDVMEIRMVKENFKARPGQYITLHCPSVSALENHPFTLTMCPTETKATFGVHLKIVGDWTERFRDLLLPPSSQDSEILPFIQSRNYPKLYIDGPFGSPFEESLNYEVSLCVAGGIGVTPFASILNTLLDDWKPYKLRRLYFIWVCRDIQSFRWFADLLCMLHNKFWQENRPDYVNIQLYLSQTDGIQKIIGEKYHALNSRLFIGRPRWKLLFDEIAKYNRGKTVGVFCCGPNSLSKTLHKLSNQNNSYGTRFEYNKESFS

For the compound `CCCCN1CC=CC23O[C@@H]4C=CCCOC(=O)C4[C@H]2C(=O)N(CCO)[C@@H]3C1=O` (stereo not given in full), the composite z-score in [1] was -0.213; in [6] it was -0.434; in [7] it was -0.0405; with Torsin-1A (Homo sapiens) [8], -0.856; in the experiment with Torsin-1A (Homo sapiens) [9], -0.508; in experiment [10], 1.71. Besides, the composite z-score in [12] was -0.239. The z-score in experiment [2] is 0.142 (inactive); in experiment [3], -0.892 (inactive); in experiment [4], -1.45 (inactive); in [5], -0.34 (inactive); in experiment [11], 0.634 (inactive); in [13], 0.506 (inactive). For the same compound, the z-score in [14] is 0.303 (inactive); in experiment [15] it was 1.21 (inactive); in experiment [16], 0.211 (inactive); in [17], -0.357; in [18] it was 1.09 (inactive); in experiment [19], 0.519 (inactive). For the same compound, the z-score in experiment [20] turned out to be 0.432.
Regarding `C=C[C@@H](CO)NS(=O)(=O)c1ccc(Br)cc1`, the composite z-score is 0.236 in experiment [1]; -0.232 in experiment [6]; -0.154 in experiment [7]; -0.0176 with Torsin-1A (Homo sapiens) [8]; -0.354 with Torsin-1A (Homo sapiens) [9]; -0.317 in [10]. The compound also yielded a composite z-score in experiment [12] of -0.239. The z-score in experiment [2] is -2.14 (inactive); in experiment [3], -1.74 (inactive); in experiment [4] it was 1.54 (inactive); in experiment [5], -0.52 (inactive); in [11], 3.75 (inactive); in experiment [13], -0.398 (inactive). Besides, the z-score in [14] was -0.68 (inactive); in experiment [15], -1.12 (inactive); in experiment [16] it was -1.81 (inactive); in experiment [17], 1.36; in experiment [18], 0.908 (inactive); in experiment [19] it was 1.05 (inactive). In experiment [20], the z-score is 1.44.
As for `COCCOC(=O)N1C(=O)[C@@]2(c3cc(C#CC4=CCCCC4)ccc31)[C@H](C(=O)N1CCCCCCC1)[C@H]1C(=O)O[C@H](c3ccccc3)[C@H](c3ccccc3)N1[C@@H]2c1ccccc1OCCO`, the composite z-score was 0.393 in experiment [1]; 1.04 in experiment [6]; 0.806 in experiment [7]; 0.801 in the experiment with Torsin-1A (Homo sapiens) [8]; 0.824 with Torsin-1A (Homo sapiens) [9]; 1.62 in experiment [10]. The composite z-score in experiment [12] stood at 1.11. The z-score in [2] was -5.21 (inactive); in experiment [3], -1.33 (inactive); in experiment [4] it was -1.7 (inactive); in [5] it was -1.11 (inactive); in experiment [11], 0.857 (inactive); in experiment [13], 0.951 (inactive). For the same compound, the z-score in experiment [14] is 1.01 (inactive); in experiment [15] it was -0.249 (inactive); in experiment [16], 0.413 (inactive); in experiment [17], 0.526; in experiment [18], -0.129 (inactive); in experiment [19], 0.322 (inactive). The compound also gave a z-score in experiment [20] of 0.0795.
Turning to `CN1C(=O)C2C=CC(C(O)c3ccc(I)cc3)N(N(c3ccccc3)c3ccccc3)C2C1=O` (stereo not given), the composite z-score in experiment [1] was -0.268; in experiment [6], 0.609; in [7], -0.0581; with Torsin-1A (Homo sapiens) [8] it was -0.728; with Torsin-1A (Homo sapiens) [9], -0.545; in experiment [10], -0.416. The compound further came in with a composite z-score in experiment [12] of 0.193. For the same compound, the z-score was -0.619 (inactive) in [2]; 0.257 (inactive) in experiment [3]; -0.136 (inactive) in experiment [4]; 0.58 (inactive) in experiment [5]; -1.27 (inactive) in [11]; 3.99 (inactive) in experiment [13]. The z-score in experiment [14] was 1.62 (inactive); in experiment [15], 0.537 (inactive); in experiment [16] it was 1.54 (inactive); in experiment [17], -1.19; in experiment [18] it was 0.461 (inactive); in experiment [19], 1.23 (inactive). Moreover, the z-score in experiment [20] was -0.585.

The values are drawn from PubChem BioAssay.
